In publication PMC5700166:

The sequences below were run against T1, GST-Nv-NF-kB (Ser allele) (Nematostella vectensis, UniProt A7UNT2 2-411) (assay: protein-binding microarray (PBM); PBM: ~300 nM protein, 6 mM HEPES pH 7.8, 80 mM KCl, 0.5 mM EDTA, 0.5 mM EGTA, 6% glycerol, 35 ng/ul poly-dIdC, 1% milk, 1 h, room temperature; Ap Aiptasia and Nv Nematostella (sea anemones) / Co Capsaspora / Aq Amphimedon (sponge) / Dm Drosophila / Hu human; RHD is the Rel homology domain; high values mean tight binding). Conditions: dsDNA, one strand shown.
T1 sequence: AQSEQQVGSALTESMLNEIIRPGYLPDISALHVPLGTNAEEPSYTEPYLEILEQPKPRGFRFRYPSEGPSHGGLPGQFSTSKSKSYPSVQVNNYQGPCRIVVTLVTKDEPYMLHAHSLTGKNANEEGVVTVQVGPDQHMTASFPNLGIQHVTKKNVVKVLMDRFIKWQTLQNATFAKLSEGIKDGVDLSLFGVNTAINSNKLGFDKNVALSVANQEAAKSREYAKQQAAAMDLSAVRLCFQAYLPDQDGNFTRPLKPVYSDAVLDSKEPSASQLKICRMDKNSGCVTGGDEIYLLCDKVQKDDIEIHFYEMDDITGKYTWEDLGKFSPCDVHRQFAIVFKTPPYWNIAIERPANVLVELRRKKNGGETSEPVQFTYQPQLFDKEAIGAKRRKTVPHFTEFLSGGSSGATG

In order of rising binding signal:
1. CCGATTAACATCAGGAAAAGCCCTGATGTTAATCGGGTCTTGATTCGCTTGACGCTGCTG  1.03 z-score
2. CCGATTAACATCAGACTGGGAAATGATGTTAATCGGGTCTTGATTCGCTTGACGCTGCTG  1.66 z-score
3. CCGATTAACATCACCCAGGGAAATGATGTTAATCGGGTCTTGATTCGCTTGACGCTGCTG  1.97 z-score
4. CCGATTAACATCAGGATTGCCCCTGATGTTAATCGGGTCTTGATTCGCTTGACGCTGCTG  2.73 z-score
5. CCGATTAACATCAGAAGATTCCCTGATGTTAATCGGGTCTTGATTCGCTTGACGCTGCTG  3.95 z-score
6. CCGATTAACATCAAAAAACACCCTGATGTTAATCGGGTCTTGATTCGCTTGACGCTGCTG  4.25 z-score
7. CCGATTAACATCAGGGGGGACAATGATGTTAATCGGGTCTTGATTCGCTTGACGCTGCTG  4.45 z-score
8. CCGATTAACATCAGCGAATTCCCTGATGTTAATCGGGTCTTGATTCGCTTGACGCTGCTG  4.46 z-score
9. CCGATTAACATCAGGGCGTCCCCTGATGTTAATCGGGTCTTGATTCGCTTGACGCTGCTG  4.47 z-score
10. CCGATTAACATCAGGGGATCTACTGATGTTAATCGGGTCTTGATTCGCTTGACGCTGCTG  5.35 z-score
11. CCGATTAACATCAGGGGATCCCATGATGTTAATCGGGTCTTGATTCGCTTGACGCTGCTG  6.24 z-score
